Measured values taken from PubChem BioAssay (NCI).
This is part of a sample that, as a whole, favours compounds with a hit. Of some 83,000 tested, about 20% had one in any assay.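 Single-dose data. Exposure time 48 hours. Values below 10 considered active.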 Active and inactive are the calls of the source.

Assays:
Assay in all cases: NCI-60 one-dose screen, 48 h (100 = growth as untreated, 0 = no growth, -100 = all killed)
[1] = tested on: EKVX NSCLC; conditions: 10 µM unless noted
[2] = tested on: SN12C renal; conditions: 10 µM unless noted
[3] = tested on: UO-31 renal; conditions: 10 µM unless noted
[4] = tested on: TK-10 renal; conditions: 10 µM unless noted
[5] = tested on: ACHN renal; conditions: 10 µM unless noted
[6] = tested on: CAKI-1 renal; conditions: 10 µM unless noted
[7] = tested on: CCRF-CEM leukemia; conditions: 10 µM unless noted
[8] = tested on: MOLT-4 leukemia; conditions: 10 µM unless noted
[9] = tested on: SR leukemia; conditions: 10 µM unless noted
[10] = tested on: RPMI-8226 leukemia; conditions: 10 µM unless noted
[11] = tested on: OVCAR-8 ovarian; conditions: 10 µM unless noted
[12] = tested on: OVCAR-5 ovarian; conditions: 10 µM unless noted
[13] = tested on: OVCAR-4 ovarian; conditions: 10 µM unless noted
[14] = tested on: SK-OV-3 ovarian; conditions: 10 µM unless noted
[15] = tested on: IGROV1 ovarian; conditions: 10 µM unless noted
[16] = tested on: OVCAR-3 ovarian; conditions: 10 µM unless noted
[17] = tested on: NCI/ADR-RES ovarian; conditions: 10 µM unless noted
[18] = tested on: A498 renal; conditions: 10 µM unless noted
[19] = tested on: HS 578T breast; conditions: 10 µM

Measured: growth

COc1ccc(C2CC(=O)c3c(O)c(OC)c(OC)c(OC)c3O2)c(O)c1 (stereo not given)
inactive: [1] 48.4% | [2] 47.4% | [3] 54.2% | [4] 73.1% | [5] 44.3% | [6] 41.1% | [7] 25.5% | [8] 22.6% | [9] 23% | [10] 32.7% | [11] 36.5% | [12] 54.2% | [13] 48.9% | [14] 42.9% | [15] 46.3%
active: [16] 0.132% | [17] 4.44%

COc1ccc(C(=O)N2c3ccccc3Sc3ccccc32)c(F)c1
inactive: [1] 44% | [2] 60.8% | [3] 49.2% | [4] 44.5% | [5] 48.4% | [6] 45.3% | [7] 17% | [9] 23% | [10] 18.6% | [11] 32.3% | [12] 62.1% | [13] 49.2% | [14] 38.3% | [15] 54.8%
active: [18] 2.13% | [16] -7.19% | [17] 1.71%

CS(=O)(=O)CCNCc1ccc(-c2ccc3ncnc(Nc4ccc(OCc5cccc(F)c5)c(Cl)c4)c3c2)o1
inactive: [1] 29.9% | [3] 19.6% | [5] 30.2% | [12] 65.2%
active: [2] -17.9% | [4] 7.31% | [18] 7.48% | [7] 5.76% | [8] 4.21% | [9] 3.31% | [10] -15.4% | [11] -26.5% | [13] -51.2% | [14] -6.37% | [15] 9.76% | [16] -63.1% | [17] 8.75%

Cc1cc(N(CCNc2ccnc3cc(Cl)ccc23)Cc2cccs2)nc(Cl)n1
inactive: [1] 33.9% | [11] 11.5% | [12] 12.8%
active: [2] -15.9% | [3] -79.4% | [4] -93% | [5] -88% | [18] -6.31% | [7] -2.45% | [8] -38.2% | [9] -22.9% | [10] -23.2% | [13] -51.3% | [14] -48.8% | [15] -1.29% | [16] -77.4% | [19] -5.93% | [17] -2.82%

CCOc1cc2ncc(C#N)c(Nc3ccc(OCc4ccccn4)c(Cl)c3)c2cc1NC(=O)/C=C/CN(C)C
active: [2] -62.8% | [3] -85% | [4] 5.99% | [5] -56% | [7] 3.88% | [9] -6.61% | [10] -7.58% | [11] -7.74% | [12] 9.55% | [13] -73.6% | [14] -10.6% | [15] -62.5% | [17] -10.8%
inactive: [1] 20.7% | [18] 34.7% | [8] 19.9% | [16] 47.5%

COc1cc(C2CC(c3ccc(Cl)cc3)=NN2c2ccc(Cl)cc2)cc(OC)c1OC (stereo not given)
inactive: [2] 88.4% | [3] 77.1% | [4] 98% | [5] 86% | [6] 82.3% | [18] 88% | [7] 84.7% | [8] 67.8% | [9] 98.7% | [10] 83.3% | [11] 101% | [12] 88.1% | [13] 83.2% | [14] 98.2% | [15] 94.8% | [19] 84% | [17] 95.6%

O=C(Nc1nc2cccc(-c3ccc(CN4CCS(=O)(=O)CC4)cc3)n2n1)C1CC1
inactive: [1] 106% | [2] 76.8% | [3] 75.3% | [4] 66.3% | [5] 93.6% | [18] 60.8% | [7] 30.9% | [8] 41% | [9] 45.4% | [10] 62.5% | [11] 58.1% | [12] 75.3% | [13] 78.4% | [14] 58.4% | [15] 65% | [16] 57.5% | [17] 90.3%

Cc1ccc(-c2cc3c(SCC(=O)Nc4cc(C(F)(F)F)ccc4Cl)nccn3n2)cc1
active: [9] -10.2% | [10] -12.5%
inactive: [2] 73.6% | [3] 30.4% | [4] 91.3% | [5] 40.4% | [18] 71.3% | [7] 20.3% | [11] 33.1% | [12] 84.7% | [13] 38.1% | [15] 52.7% | [16] 82.3% | [19] 87% | [17] 42.5%

O=S1(=O)OC(c2ccc(O)c(Cl)c2)(c2ccc(O)c(Cl)c2)c2ccccc21
inactive: [1] 112% | [2] 97% | [3] 66.2% | [4] 100% | [5] 96.9% | [18] 90.3% | [7] 102% | [8] 109% | [9] 112% | [10] 104% | [11] 87.5% | [12] 96.5% | [13] 99.8% | [15] 91.2% | [16] 116% | [19] 97% | [17] 105%

CC(C)CC(=O)Nc1n[nH]c2c1CN(C(=O)C1CCN(C)CC1)C2(C)C
inactive: [1] 57.8% | [2] 19.2% | [3] 80.9% | [4] 49.2% | [5] 54.2% | [11] 15.4% | [13] 33.5% | [15] 15.4% | [16] 18.3% | [17] 96.1%
active: [18] 7.55% | [7] 7.27% | [8] 4.42% | [9] 2.42% | [10] 3.37% | [12] 8.63% | [14] -1.71%

COc1cc2c(cc1OCCCCN1CCN(CC(=O)Nc3ccc(Cl)cc3C(=O)c3ccccc3Cl)CC1)N=CC1CCCN1C2=O (stereo not given)
active: [1] -79% | [2] -81.1% | [4] -90.1% | [5] -92.4% | [6] -89.8% | [18] -97.2% | [7] -59.8% | [8] -44.7% | [9] -66.7% | [10] -74% | [11] -65.5% | [12] -51.7% | [13] -91.4% | [14] -76% | [15] -88.2% | [16] -94.6% | [19] -66.4% | [17] 2.24%

C/C(=C(/c1ccc(Cl)cc1)c1ccc(OCCN2CCCC2)cc1)c1ccccc1
inactive: [1] 55.2% | [2] 80.8% | [3] 63% | [4] 87.7% | [5] 82.9% | [18] 77.6% | [7] 59.2% | [8] 68.7% | [10] 42.8% | [11] 88.1% | [12] 64.7% | [13] 91.7% | [14] 121% | [15] 65.9% | [16] 91.8% | [17] 77.6%
active: [9] 7.27%

N#CCNC(=O)c1ccc(-c2ccnc(Nc3ccc(N4CCOCC4)cc3)n2)cc1
inactive: [1] 43.9% | [2] 31.5% | [7] 15.7% | [10] 27.3% | [11] 24.1% | [12] 29% | [13] 65.8% | [14] 28.7% | [15] 10.7% | [16] 31.9% | [17] 62.7%
active: [3] -60.4% | [4] -8.51% | [5] 6.04% | [18] -31.8% | [8] 7.11% | [9] 6.43%

COc1cc(Nc2c(C#N)cnc3cc(OCCCN4CCN(C)CC4)c(OC)cc23)c(Cl)cc1Cl
inactive: [1] 54.9% | [2] 51.9% | [3] 38.1% | [4] 29.8% | [5] 27.3% | [18] 78.3% | [7] 38.9% | [8] 33.3% | [9] 31.5% | [10] 59.3% | [11] 42.9% | [12] 22.8% | [13] 56% | [14] 44.3% | [16] 77.9% | [17] 78.6%
active: [15] 6.33%

Cc1cc(C(=O)Nc2cc(Oc3ccc4nc(NC(=O)C5CC5)cn4n3)ccc2C)n(C)n1
active: [18] -39.2%
inactive: [1] 58.8% | [2] 37.8% | [3] 14.4% | [4] 27.4% | [5] 37.3% | [7] 29.9% | [9] 29.5% | [10] 48.6% | [11] 30.2% | [12] 11.6% | [13] 49% | [14] 17.9% | [15] 12% | [16] 52.8% | [17] 60.2%

CCNC(=O)C#Cc1ccc2c(C(=Nc3ccc(CN(C)C)cc3)c3ccccc3)c(O)[nH]c2c1
inactive: [1] 49% | [2] 36.5% | [4] 25.7% | [5] 35.6% | [7] 17.3% | [8] 10.9% | [10] 30% | [11] 48.3% | [13] 51.9% | [14] 10.8% | [16] 51% | [17] 54.3%
active: [3] 8.22% | [18] -40.3% | [9] -13.6% | [12] 5.7% | [15] 5.41%

COc1ccc(-c2cc3c(C)nc(N)nc3n(C3CCC(OCCO)CC3)c2=O)cn1 (stereo not given)
active: [1] -4.74% | [2] 7.14% | [3] -33.8% | [4] -43.4% | [5] -10.3% | [18] -55.8% | [8] 8.49% | [9] 1.95% | [10] 3.64% | [11] -12.6% | [12] -18.8% | [13] -7.57% | [14] -49.9% | [15] -36.9% | [16] -10.5% | [17] -14.7%
inactive: [7] 14.6%

COc1ccc(-c2ccc3c(N4CCOC[C@@H]4C)nc(N4CCOC[C@@H]4C)nc3n2)cc1CO
inactive: [7] 16.4% | [8] 11.6% | [16] 13%
active: [1] 7.48% | [2] 9.9% | [3] -13% | [4] -30.8% | [5] 5.54% | [18] -35.4% | [9] 9% | [10] 4.83% | [11] -3.37% | [12] 7.09% | [13] -26% | [14] -33.7% | [15] -33.2% | [17] -1.68%
